Bioassay records as filed in PubChem.
HT1080NT lethal – kills 2HG-producing HT-1080-NT fibrosarcoma cells; HT-1080-NT fibrosarcoma viability, CellTiter-Glo ATP luminescence, 48 h; Potency, µM (top dose mostly 46.1 µM), for the others: at the top dose activity, negative = less viability, hits mostly cytotoxic; actives 1.6% (n = 360,000); AID 686970;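 further: NT is the 2HG producing partner of a matched IDH1 knockdown line; 0% = DMSO-treated cells and -100% = media-only wells without cells; nearly all actives have a fitted effect of over 55% in size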
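Read-out is CellTiter-Glo luminescence after 10 minutes at room temperature, following 48 hours' compound treatment of HT-1080-NT cells (750 cells/well, RPMI, 5% FBS, 37 degrees C).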
KB-V1 cytotox – KB-V1 MDR subline cytotoxicity; actives 3.4% (n = 400,000); Potency, µM (top dose mostly 46.1 µM), most hits filed as cytotoxic; KB-V1 MDR cells viability, CellTiter-Glo, 72 h; further: on the % scale 0 is the no-effect control and ±100 the full control effect; nearly all actives have a fitted effect of over 60% in size
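Compound-treated KB-V1 multidrug-resistant cells, 72 h, 37 degrees C; viability by CellTiter-Glo. Fitted qHTS curves give the values.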
HepG2 tox – kills HepG2 cells in TGF-b inhibitor counter-screen | HepG2 CAGA-GFP viability, ATP luminescence, 18 h | actives 0.76% (n = 410,000) | AID 588856 | Potency, µM (titrated, usually from 46.1 µM), inactives show at the highest dose activity change, negative = cytotoxicity, most hits filed as cytotoxic
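CellTiter-Glo luminescence gave cytotoxicity after 18 hours at 37 degrees C. The cells were HepG2 CAGA-GFP in 1% FBS DMEM, stimulated with 500 pg/mL TGF-beta after compound addition. %Activity was normalised to no-cell wells (complete cell-killing) and DMSO (no toxicity), and curves were fitted and classified.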
KB-3-1 cytotox – KB-3-1 parental cell cytotoxicity; KB-3-1 viability, CellTiter-Glo ATP luminescence, 72 h; Potency, µM (titrated, usually from 46.1 µM), usual class: cytotoxic; actives 1.4% (n = 400,000); further: on the % scale 0 is the no-effect control and ±100 the full control effect; nearly all actives have a fitted effect of over 60% in size
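Parental KB-3-1 viability, qHTS format: 72 h compound exposure, 37 °C; CellTiter-Glo; media-only wells and DMSO plates as controls; concentration-effect fits on corrected data.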
HT1080 IDH1KD tx – HT-1080 IDH1 knockdown cell toxicity (counter line); AID 686971; HT-1080 IDH1 knockdown viability, ATP luminescence, 48 h; Potency, µM (top dose mostly 46.1 µM), without a hit: top-dose activity, negative = toxicity, most hits filed as cytotoxic; actives 2% (n = 360,000);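 further: 0% = DMSO wells and -100% = cell-free medium wells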
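CellTiter-Glo luminescence after 48 h compound exposure at 37 degrees C of IDH1-knockdown HT-1080 cells in 5% FBS RPMI. %Activity scaled between DMSO wells and cell-free media wells, with curves fitted and assigned curve classes.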
TGFb SMAD3 inh – TGF-b pathway inhibition. AID 588855. actives 1.2% (n = 410,000). Potency, µM (series often up to 46.1 µM), for inactives: at the highest dose activity, negative = inhibition, most hits filed as inhibitors. HepG2 CAGA-GFP TGF-b/SMAD3 reporter, GFP fluorescence, 18 h; TGF-beta stimulated, 500 pg/mL final; further: on the % scale 0 is the no-effect control and ±100 the full control effect; nearly all actives have a fitted effect of over 65% in size
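Inhibition of TGF-beta-driven CAGA-GFP reporter expression in HEPG2 cells is measured by cellular GFP fluorescence after 18 h stimulation with 500 pg/mL recombinant TGF-beta in 1% FBS medium at 37 degrees C.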
Active calls of the source: *; i = inactive; ? = inconclusive; . = no result given; ! = not active in a repeat; [ ] = remark or other dose. A selection: hits, their analogues and other compounds. The true share with any hit is near 6.6%. The call rests on the fitted dose curve; in most records, active means well fitted curve in the direction sought with a large enough effect; inconclusive means small, poorly fitted or top-dose-only effect, or another doubt; inactive means no such curve, though single readings can be large; an effect the other way counts as inactive or inconclusive. Potency means the concentration at half of the fitted maximal effect.

SMILES	HT1080NT lethal	KB-V1 cytotox	HepG2 tox	KB-3-1 cytotox	HT1080 IDH1KD tx	TGFb SMAD3 inh
CCOC(=O)C1=CN(Cc2cccc(F)c2)S(=O)(=O)NC1c1ccc(F)c(Cl)c1 (configuration not stated)	25.9µM*	?	-48.0%	i	?	15.8µM*
COC(=O)C[C@@H]1CC[C@H](NC(=O)c2cnccn2)[C@@H](CO)O1	26.0%	i	.	i	29.7%	.
Cc1c(Cl)ccc2c(C(=O)NCCCn3nccc3C)cc(-c3ccccn3)nc12	-6.5%	?	-27.9%	i	-1.1%	?
O=C(CCCc1nc(-c2ccc(Cl)cc2)no1)NCC1CCCO1 (configuration not stated)	-12.6%	13µM*	-4.2%	10.3µM*	-5.7%	-7.9%
Cc1ccc(NC(=S)N(C)Cc2cn(C)c3ccccc23)cc1	-18.2%	20.6µM*	-2.5%	i	?	5.2%
COc1ccccc1Cn1c(=S)[nH]c2cc(C(=O)NCCN3CCOCC3)ccc2c1=O	1.0%	i	-1.4%	i	8.2%	-22.1%
Fc1ccc(OCCCCCCN2CCCC2)cc1	6.6%	i	-32.9%	i	-4.4%	?
CCOc1ccccc1NC(=O)C(OC(=O)c1ccccc1O)c1ccccc1 (configuration not stated)	7.8%	11.6µM*	-7.0%	i	11.3%	?
CCCC(=O)Nc1ccc2c(c1)c1ccccc1n2CC	-20.6%	?	-14.8%	?	-27.7%	3.8%
CC(OC(=O)c1cccc(N(C)C)c1)C(=O)N1CCc2ccccc2C1 (configuration not stated)	5.6%	8.2µM*	0.7%	i	13.2%	-26.8%
O=C(Nc1ccc(Br)cn1)c1ccc(Br)s1	-14.6%	23.1µM*	0.2%	?	?	20.5%
Cc1cc(Br)ccc1OCCNCc1ccccc1	?	i	-58.1%	i	?	?
Cc1cc(C)nc(NC(=O)CSc2nnnn2-c2ccccc2)n1	17.8%	20.6µM*	1.8%	i	10.2%	12.9%
CN(C)c1ccc2nc3ccc(=[N+](C)C)cc-3sc2c1	7.31µM*	?	7.94µM*!	?	20.6µM*	10µM*
Cc1ccc(-n2c3c(cc(C(=O)NCc4ccco4)c2=O)C(=O)CCC3)cc1	2.7%	i	-28.7%	i	6.7%	?
Clc1ccc(CCNc2nc3ccccc3c3nc(-c4ccccc4)nn23)cc1	.	i	-1.5%	i	.	-5.1%
Cc1cc2ncn(-c3ncnc4sc5c(c34)CCC(C)C5)c2cc1C (configuration not stated)	13.6%	13µM*	13.6%	i	-2.8%	-20.5%
Cc1ccccc1-c1nnc(SCC(=O)Nc2cccnc2Cl)o1	18.4µM*	i	-47.2%	?	23.1µM*	7.7%
COc1ccc(-c2cc(C(F)(F)F)nc(S(=O)(=O)CCCC(=O)Nc3cc(C)on3)n2)cc1OC	16.4µM*	i	-108.9%	i	20.6µM*	?
O=C(CSc1nc2ccc(Cl)cc2[nH]1)NCc1ccco1	-8.0%	?	-3.0%	i	-4.0%	-5.0%
Cc1ccc(N(Cc2cc(=O)[nH]c3ccccc23)C(=O)CCl)c(C)c1	4.61µM*	?	22.4µM*	18.4µM*	5.17µM*	17.8µM*
